Sampled rows, rich in hits. Any-hit rate of the full collection: about 7.3%.
FMDV inh: High Throughput Screening for Foot and Mouth Disease Virus Antivirals; FMDV antiviral cell-based qHTS; Potency, µM (doses to about 57.9 µM), inactives show top-dose activity change, negative = inhibition, most hits filed as inhibitors; 410,000 compounds, 1.2% hits; AID 1159524, 2015; calls by dose curve; tested in HEK293T cells; note: read-out not given here; potency is the fitted concentration of half-maximal effect; nearly all actives have a fitted effect of over 45% in size
HCMV antiviral: qHTS Assay for inhibitors of the human cytomegalovirus (HCMV) | HFF cells, HCMV-luciferase reporter, 72 h; stronger effect = lower value | activity change, negative = inhibition, % at 57.5 µM | 410,000 compounds, 4.5% hits | AID 1259415, 2018; in the data active = activity change below about -60%; inconclusive = no clear call, values can overlap the other calls; inactive = above about -39%
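HFF cells seeded 16 h at 37C, treated with compounds, infected with luciferase-reporter HCMV at MOI 1 PFU/cell; luciferase read at 72 h post infection, normalized to buffer-only and Salinomycin controls.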
HCV inhibitor: qHTS Assay for Inhibitors of Hepatitis C Virus (HCV); AID 651820, 2012; Potency, µM (doses to about 41.8 µM), for inactives: at the highest dose activity change, negative = inhibition, usual class: inhibitors; 340,000 compounds, 3.4% hits; Huh7.5.1 HCVcc-Cre infection, luciferase reporter, 44 h; note: potency is the fitted concentration of half-maximal effect
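Cells (1,000/well) were plated 4 h before compound, then infected with HCVcc-Cre virus (~0.5 moi). After 44 h further culture, infection was read as luciferase luminescence following a 15 min substrate incubation at room temperature.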
AmpC no deterg: qHTS Inhibitors of AmpC Beta-Lactamase (assay without detergent); P00811; AmpC nitrocefin hydrolysis, absorbance 480 nm, 0.0001% Triton; Potency, µM (highest dose often 57.1 µM), for the others: at the top dose activity change, negative = inhibition, most hits filed as inhibitors; 330,000 compounds, 0.52% hits; AID 485341, 2010;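 note: potency is the fitted concentration of half-maximal effect; plate controls were no compound for no effect and no enzyme for full effect; nearly all actives have a fitted effect of over 20% in size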
Target sequence (P00811 whole entry, looked up): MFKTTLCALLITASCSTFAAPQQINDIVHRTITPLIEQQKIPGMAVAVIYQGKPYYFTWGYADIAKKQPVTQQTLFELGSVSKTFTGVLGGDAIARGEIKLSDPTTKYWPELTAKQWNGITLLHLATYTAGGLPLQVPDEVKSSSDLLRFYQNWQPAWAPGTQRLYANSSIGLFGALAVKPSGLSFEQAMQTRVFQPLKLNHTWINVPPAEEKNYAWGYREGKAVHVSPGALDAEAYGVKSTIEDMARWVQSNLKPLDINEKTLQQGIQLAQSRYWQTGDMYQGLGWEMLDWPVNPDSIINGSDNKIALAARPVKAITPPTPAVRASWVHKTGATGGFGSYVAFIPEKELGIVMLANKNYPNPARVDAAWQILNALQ
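AmpC (5.3 nM in the dispensed reagent) in 20 mM phosphate pH 7.0 with 0.01% (detergent screen) or 0.0001% Triton X-100 was preincubated with compounds for 15 min at room temperature. Nitrocefin was then added from an 800 uM solution, and hydrolysis was followed at 480 nm.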
AmpC inh detg: qHTS Inhibitors of AmpC Beta-Lactamase (assay with detergent). 370,000 compounds, 0.041% hits. Potency, µM (doses to about 114 µM), without a hit: at the highest dose activity change, negative = inhibition, hits mostly inhibitors. AID 485294, 2010. AmpC hydrolysis of nitrocefin, absorbance 480 nm, 0.01% Triton;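 note: potency is the fitted concentration of half-maximal effect; 0% = no-compound wells and -100% = no-enzyme wells; nearly all actives have a fitted effect of over 25% in size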
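AmpC (5.3 nM in the dispensed reagent) in 20 mM phosphate pH 7.0 with 0.01% (detergent screen) or 0.0001% Triton X-100 was preincubated with compounds for 15 min at room temperature. Nitrocefin was then added from an 800 uM solution, and hydrolysis was followed at 480 nm.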
* hit, by the source's call; ? = inconclusive; . = no result shown; ! = not active in a repeat; [ ] = remark or other dose. Unless noted, calls come from the whole dose curve; as a rule, active = well fitted curve in the direction sought with a large enough effect; inconclusive = small, poorly fitted or top-dose-only effect, or another doubt; inactive = no such curve, though single readings can be large; an effect the other way counts as inactive or inconclusive. Unless noted, % is set by controls: 0 for no effect and ±100 for the full control effect.

SMILES	FMDV inh	HCMV antiviral	HCV inhibitor	AmpC no deterg	AmpC inh detg
CN(C)CC(O)COC(c1ccc(Cl)cc1)c1ccc(Cl)cc1 (stereo unspecified)	-11%	?	3.2µM*	70%	4%
COc1ccc(SCCN2CCN(C)CCC2=O)cc1	-8%	42	6%	0%	-3%
CCn1nnnc1SCC(=O)N1N=C(c2cccs2)CC1c1cccs1 (stereo unspecified)	46%	65	-2%	9%	0%
Cc1ccc(-n2nnnc2SCC(=O)Nc2ccc(N3CCN(C)CC3)cc2)c(C)c1	-21%	-99*	-16%	49%	4%
Cc1ccc(NC(=O)C2CC(O)CN2C(=O)OCc2ccccc2)c(C)c1 (stereo unspecified)	-4%	-63*	17%	-1%	-1%
Cc1cc(C)n(-c2nc3ccccc3nc2N2CCN(C(=O)c3ccc(F)cc3)CC2)n1	-3%	-80*	-1%	80%	1%
Oc1ccc(-[n+]2c(-c3ccccc3)cc(-c3ccccc3)cc2-c2ccccc2)cc1	10µM*	-97*	8.9µM*	32%	?
CC1=CC2OC3CC4OC(=O)C=CC=CC(C(C)O)OCC(O)C(C)CC(=O)OCC2(CC1O)C4(C)C31CO1 (stereo unspecified)	.	-97*	.	.	.
Cc1cc2c(c(-c3ccc(Cl)cc3)c1)OC(CNC(=O)Cc1c(C)noc1C)C2 (stereo unspecified)	-13%	.	.	.	.
CCOC(=O)C1=NN(c2ccccc2)C(=O)/C1=C\c1ccc(N(C)C)cc1	18µM*	-11	11%	-26%	3%
Cc1ccc(NC(=O)CSc2nc3ccccc3c(=O)n2CCCN2CCCCC2)cc1Cl	-25%	-97*	2µM*	73%	-6%
COc1ccc([C@@H]2C(C(=O)N3CCCC3)CC(=O)N2C(=O)CCc2ccccc2)cc1 (stereo partly specified)	.	-3	.	.	.
N#Cc1ccc(-c2ccc(OCC(O)Cn3nnc4ccccc43)cc2)cc1 (stereo unspecified)	28µM*	-37	?	-23%	2%
O=C(c1ccc(-c2nc3ccccc3s2)s1)N1CCOCC1	8.9µM*	-72*	?	24%	-9%
O=C1CCC[C@H]2[C@@H](Cc3ccccc3)[C@@H](NS(=O)(=O)Cc3ccccc3)CC[C@]23CCCN13	.	-17	.	.	.
COc1cccc(NC(=S)N(Cc2ccccn2)Cc2ccccc2Cl)c1	23%	-60*	?	-23%	?
O=C1NC(=NCc2ccccc2)S/C1=C\c1ccccc1	6%	-68*	18%	-31%	-3%
COc1cc(CNc2ncnc3c2ncn3[C@H]2CN(Cc3cccc(C(F)(F)F)c3)C[C@@H](CO)O2)cc(OC)c1OC	?	64	.	.	.
CCC(C)NC(=O)C1CCN(C(=O)c2cc3sccc3n2Cc2ccc(Cl)cc2)CC1 (stereo unspecified)	14µM*	.	.	.	-6%
CCN(CC(=O)Nc1ccc(NC(C)=O)cc1)C(=O)c1cn(-c2ccccc2)nc1-c1cccs1	7%	-3	-1%	45%	?
COc1ccc(C(C)(O)c2nc(-c3ccc(N(C)C)cc3)cs2)cc1 (stereo unspecified)	-24%	?	.	.	.
CCC[C@H]1[C@@H](NC(=O)Nc2ccc(C(C)C)cc2)CC[C@@]23CCCN2C(=O)CCC[C@@H]13	.	10	.	.	.
CCOC(=O)c1c(NC(=O)/C=C/C(=O)O)sc(C)c1-c1ccc(C(C)(C)C)cc1	18µM*	?	?	-9%[2.29 µM]	-2%
CN1CCN(CCCN2c3ccccc3Sc3ccc(C(F)(F)F)cc32)CC1	?	-79*!	14µM*!	196%	1%
Cc1c(OCC(F)(F)F)ccnc1CS(=O)c1nc2ccccc2[nH]1 (stereo unspecified)	-13%	22	?	-15%	?
SMILES	FMDV inh	HCMV antiviral	HCV inhibitor	AmpC no deterg	AmpC inh detg
OC1(c2ccc(F)cc2)CCNC1 (stereo unspecified)	12%	-66*	6%	-4%	0%
Oc1ccc(NCc2ccc(OCc3ccccc3Cl)cc2)cc1	13%	7	.	.	15%
O=C(NCC1CCC2(CCN(Cc3c[nH]c4ccccc34)CC2)O1)C1CCOCC1 (stereo unspecified)	4%	.	.	.	.
CN(Cc1ccccc1)C(=O)C(=O)c1c[nH]c2ccccc12	52%	-70*	.	.	.
c1ccc(CNc2c3ccccc3nc3ccccc23)cc1	-19%	-100*	?	-41%	-4%
CN(CCc1ccccc1)Cc1c[nH]c2ccccc12	-25%	-99*	0%	-16%	-8%
O=C(NCc1cccs1)c1ccc2sc([C@H]3C[C@H](O)[C@@H](CO)O3)nc2c1	9%	44	.	.	.
COC(=O)c1cn(C(=O)c2ccccc2Cl)c2ccccc12	-23%	-64*	?	-13%	?
Cc1ccc(S(=O)(=O)N2CCN(C(=O)c3cc(C4CC4)nc4c3cnn4C(C)C)CC2)cc1	-28%	-19	?	138%	-2%
O=C(Cc1cccc2ccccc12)NC(NC(=S)Nc1ccccc1Cl)C(Cl)(Cl)Cl (stereo unspecified)	-20%	-39	?	?	-7%
CCOC(=O)c1ccccc1NC(=O)CN1C(=O)CC(c2ccccc2)Sc2ccccc21 (stereo unspecified)	36%	?	.	.	-3%
Cc1ccc(-n2nnnc2SCC(=O)N2CCc3ccccc3C2)c(C)c1	-2%	-4	13µM*	-16%	?
CC(=O)Nc1ccc(NC(=O)C(C)Sc2nnc(C3CC3)n2-c2ccccc2)cc1 (stereo unspecified)	3%	-20	6%	-4%	?
CCN(C(=O)CN1C(=O)COc2ccc(S(=O)(=O)N3CCOCC3)cc21)c1cccc(C)c1	2%	79	.	.	14%
CCc1ccc(NC(=O)CSc2nc3ccccc3c(=O)n2CCCC(=O)NCCCN2CCOCC2)cc1	-17%	-19	11µM*	228%	0%
Cc1cc(OCC(=O)NCc2cccnc2)c2c3c(c(=O)oc2c1)CCCC3	-8%	0	10µM*	112%	-13%
CCOC(=O)C1(CCOc2ccccc2)CCN(Cc2cccc(OC)c2)CC1	-42%	1	11µM*	.	.
O=C(NC1CCCC1)c1ccc(COc2ccccc2Br)o1	-25%	38	13µM*	-19%	4%
O=C(Nc1ccc(Cl)cc1)c1csc(N2CCN(Cc3ccccc3)C2=O)n1	.	-12	.	.	.
COC(=O)c1sccc1S(=O)(=O)N1CCC(n2c(CC3CCCC3)nc3cccnc32)CC1	-4%	.	.	.	.
COC(=O)c1cc(CNC(=O)c2ccc(N(C)C)cc2)cc(NC(=O)c2ccccc2Cl)c1	3%	.	.	.	.
CCc1cccc(NC(=O)CSc2nc3ccccc3nc2N2CCCCC2)c1	-12%	-80*	.	.	23%
